These results are taken from PubChem BioAssay (NCATS).

Inconclusive results are not listed. A call without a number means that no potency is given here. Calls of active or inactive are those of the source. Calls come from the whole dose curve; as a rule, active = well fitted cell-killing curve with a large enough effect; inconclusive = small, poorly fitted or top-dose-only effect; inactive = flat fitted curve, though single readings scatter.
Potency is the fitted concentration of half-maximal effect.

This assay is described as follows: Cell Viability - LYMP2-015 (AID 971). Note: nearly all actives have a fitted effect of over 55% in size. As to conditions: LYMP2-015 lymphoblastoid cell viability; series mostly up to 92.2 µM. An excerpt: NIH Chemical Genomics Center [NCGC]
NIH Molecular Libraries Screening Centers Network [MLSCN]
National Institutes of Environmental Health Sciences [NIEHS]
National Toxicology Program [NTP]
We have developed a 1536-well cell-based assay for quantitative high throughput screening (qHTS) against a number of cell lines to determine in vitro cytotoxicity of small molecules. This particular assay uses a human lymphoblastoid cell line (LYMP2-015) purchased from Coriell Institute for Medical Research.
NCGC Assay Protocol Summary:
The CellTiter-Glo luminescent cell viability assay (Promega) is a homogeneous method to measure the number of viable cells in culture. The end point readout of this assay is based on quantitation of intracellular ATP, an indicator of metabolic activity, using the luciferase reaction. Luciferase catalyzes the oxidation of beetle Luciferin to oxyluciferin and light in the presence of ATP. The luminescent signal is proportional to amount of ATP present.
Using the CellTiter-Glo luminescent cell viability assay, the amount of cellular ATP was measured in the lymphoblastoid cell line with complete culture medium following compound treatment for 24 hours. The assay was performed in opaque white Kalypsys 1536-well plates. In the screen, tetraoctylammonium bromide was used as positive control. Library compounds were measured for their ability to cause acute toxicity in the cell line, as reflected by a decrease in intracellular ATP levels, in a concentration-dependent manner. […] AC50 values were determined from concentration-response data modeled with the standard Hill equation.
qHTS protocol for CellTiter Glo lymphoblastoid cellular assay
[Step] [Parameter] [Value] [Description]
1. Reagent; 5 uL; 2500 lymphoblastoid cells/well
2. Time; 5 hr; 37 C incubation
4. Controls; 23 nL; Tetraoctylammonium bromide 6.4pM to 92 uM
5. Time; 24 hr; 37 C incubation
6. Reagent; 5 uL; CellTiter Glo reagent
7. Time; 30 min; Room Temperature
8. Detection; Luminescence; Viewlux plate reader
Keywords: cell viability, cytotoxicity, lymphoblastoid cell line, luminescence, NTPHTS, NTPHTS_NCGC, NIEHS, DSSTox, MLSMR, MLSCN, NIH Roadmap, qHTS, NCGC
For `OCCOc1ccccc1`, the Potency result was “inactive”. On to `CCCC(C)(COC(N)=O)COC(=O)NC(C)C` (stereo not drawn), for which the Potency result was “inactive”.

Take `Oc1cccc2cccnc12`: the Potency is 12.6 µM (active). The value for `CC(COc1ccccc1)N(CCCl)Cc1ccccc1` (stereo not drawn) was 39.8 µM (active); that for `N[C@@H](Cc1ccc(N(CCCl)CCCl)cc1)C(=O)O` was 31.6 µM (active); that for `c1ccc2c(c1)Nc1ccccc1S2` was “inactive”. Take `Clc1ccc(COC(Cn2ccnc2)c2ccc(Cl)cc2Cl)cc1` (stereo not drawn): the Potency entry was “inactive”. Regarding `Oc1ccccc1-c1ccccc1`, the Potency result was “inactive”.

For `CNCC(O)c1ccc(O)cc1` (stereo not drawn), the Potency result was “inactive”. As for `NCC(O)c1ccc(O)cc1` (stereo not drawn), the Potency entry was “inactive”.

Take `CCOP(=S)(OCC)Oc1cc(C)nc(C(C)C)n1`: the Potency entry was “inactive”. For `CN(C)CCC=C1c2ccccc2CCc2ccccc21` the value was 31.6 µM (active); for `Oc1ccc(Cl)cc1Cc1ccccc1`, “inactive”.
